Test results published in ChEMBL document CHEMBL1201862, “PubChem BioAssay data set” (2004).
The whole screen tested about 400,000 compounds, of which about 2,100 (0.53%) were called active. Not shown: some 14% with an inconclusive outcome. The rule behind the calls is not given here. This excerpt belongs to a sample that is enriched for actives.

Target: Ataxin-2 (Homo sapiens) (UniProt Q99700)
Test: qHTS for Inhibitors of ATXN expression.
Type: functional

Ataxin-2 (Homo sapiens), sequence (Q99700 whole entry): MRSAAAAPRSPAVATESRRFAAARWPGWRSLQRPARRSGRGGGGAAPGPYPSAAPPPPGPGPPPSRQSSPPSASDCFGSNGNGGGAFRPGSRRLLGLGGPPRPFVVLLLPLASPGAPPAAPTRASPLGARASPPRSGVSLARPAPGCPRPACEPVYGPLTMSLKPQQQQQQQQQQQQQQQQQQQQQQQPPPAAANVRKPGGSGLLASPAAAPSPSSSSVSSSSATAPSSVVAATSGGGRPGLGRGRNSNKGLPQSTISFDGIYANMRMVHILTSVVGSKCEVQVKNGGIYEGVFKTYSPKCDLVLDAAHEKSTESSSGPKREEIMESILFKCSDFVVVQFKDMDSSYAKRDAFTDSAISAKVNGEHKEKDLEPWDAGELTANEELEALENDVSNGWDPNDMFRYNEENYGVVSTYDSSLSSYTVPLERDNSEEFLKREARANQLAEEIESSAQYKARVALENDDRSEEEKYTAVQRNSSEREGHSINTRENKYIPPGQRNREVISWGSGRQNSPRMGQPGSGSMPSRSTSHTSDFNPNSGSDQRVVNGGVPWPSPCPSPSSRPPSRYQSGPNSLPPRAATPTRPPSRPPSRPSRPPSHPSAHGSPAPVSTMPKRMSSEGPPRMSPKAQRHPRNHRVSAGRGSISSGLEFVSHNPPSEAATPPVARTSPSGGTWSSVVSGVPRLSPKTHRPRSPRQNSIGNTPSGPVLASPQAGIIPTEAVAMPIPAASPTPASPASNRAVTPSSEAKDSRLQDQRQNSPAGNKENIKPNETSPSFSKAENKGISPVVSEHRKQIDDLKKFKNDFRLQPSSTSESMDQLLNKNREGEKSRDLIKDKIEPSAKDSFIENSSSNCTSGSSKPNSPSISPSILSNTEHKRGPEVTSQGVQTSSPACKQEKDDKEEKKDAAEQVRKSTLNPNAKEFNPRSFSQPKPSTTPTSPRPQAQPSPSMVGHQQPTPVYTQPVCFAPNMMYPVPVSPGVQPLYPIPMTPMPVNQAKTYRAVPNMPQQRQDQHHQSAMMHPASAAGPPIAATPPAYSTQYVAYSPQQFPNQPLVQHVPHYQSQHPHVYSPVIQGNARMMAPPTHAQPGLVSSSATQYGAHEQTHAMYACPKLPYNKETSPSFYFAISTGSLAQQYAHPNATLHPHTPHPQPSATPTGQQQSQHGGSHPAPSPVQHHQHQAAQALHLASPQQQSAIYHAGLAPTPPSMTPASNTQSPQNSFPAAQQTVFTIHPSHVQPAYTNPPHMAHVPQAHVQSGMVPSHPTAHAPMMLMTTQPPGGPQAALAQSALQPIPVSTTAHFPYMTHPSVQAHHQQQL

| SMILES | Potency |
| --- | --- |
| c1ccc(COc2ccccc2CNC23CC4CC(CC(C4)C2)C3)cc1 | 20 µM (active) |
| Oc1ccc(C[C@H]2CNCCN2CCc2cc(C(F)(F)F)cc(C(F)(F)F)c2)cc1 | 31.6 µM (active) |
| CCOC(=O)c1sc2c(c1C)C(c1cccs1)C1=C(O)CCCC1=N2 (stereo not given) | inactive |
| CCOC(=O)c1sc(-c2ccc(C(F)(F)F)cc2)nc1O | inactive |
| CC(C)CN(CC(C)C)S(=O)(=O)c1ccc(C(=O)Nc2sc3c(c2C(N)=O)CC(C)(C)NC3(C)C)cc1 | inactive |
| COc1cccc(-c2cc(C(=O)N/N=C/c3cccc(OC)c3OC)c3ccccc3n2)c1 | inactive |
| CCOc1ccc(C(=O)C2CCN(C(=O)c3ccc([N+](=O)[O-])cc3)CC2)cc1 | inactive |
| CNC(=O)Nc1cc(C(F)(F)F)cc(C(F)(F)F)c1 | inactive |
| CC(OC(=O)Cn1cnc2c1c(=O)n(C)c(=O)n2C)C(=O)Nc1ccc(Cl)cc1 (stereo not given) | inactive |
| Cn1c(/C(C#N)=C(\O)c2ccc(Br)s2)nc2ccccc21 | inactive |
| Cc1cc2nc(-c3cccnc3O)[nH]c2cc1C | inactive |
| COc1ccc(-c2nc3ccc(C)cn3c2Cc2cccc(Cl)c2)cc1OC | 35.5 µM (active) |
| Cc1c(Cc2ccccc2)c(=O)oc2c(C)c(OCC(=O)Nc3ccc(C#N)cc3)ccc12 | inactive |
| CCCCNC(=O)c1cc2c(=O)n3cccc(C)c3nc2n(Cc2ccncc2)c1=N | inactive |
| O=C(c1ccc(Br)cc1)C(CN1CCOCC1)c1ccccc1 (stereo not given) | 29.9 µM (active) |
| O=C(CCc1ccc(O)cc1)N/N=C/c1coc2ccccc2c1=O | inactive |
| CC1=CN2C(=N)/C(=C/c3cc(Cl)c(O)c(Cl)c3)C(=O)N=C2S1 | inactive |
| C/N=C1\C(=O)c2ccccc2C(O)=C1N(C(C)=O)c1ccc(Br)cc1 | 14.1 µM (active) |
| O=C(Nc1ccc(N2CCN(C(=O)c3ccco3)CC2)cc1)c1cc(Br)ccc1Cl | 35.5 µM (active) |
| CC(=O)NCCc1nc2cc(NC(=O)c3cccs3)ccc2n1C | inactive |
| CCOc1ccc2nc(NCCNS(=O)(=O)c3ccccc3)c(C#N)cc2c1 | inactive |
| O=C(Cc1cccs1)N1CCN=C1SCc1ccccc1Cl | inactive |
| CN(C)CCCn1c(N)c(C#N)c2nc3ccccc3nc21 | inactive |
| O=C(c1ccc(Br)cc1)c1sc(N2CCOCC2)nc1-c1ccccc1 | inactive |
| Nc1ccc(OC(=O)Nc2ccc(O)cc2)cc1 | inactive |

| SMILES | Potency |
| --- | --- |
| CCOc1ccc2c(c1)C(N(CCN1CCOCC1)C(=O)Nc1ccccc1)CC(C)(C)O2 (stereo not given) | inactive |
| Cc1ccc2nc(NCC(N)=O)nc(-c3ccccc3)c2c1 | inactive |
| CCOc1ccc(N2C(=O)c3[nH]nc(-c4cccs4)c3C2c2cccc(F)c2)cc1 (stereo not given) | 39.8 µM (active) |
| CC(C)c1ccc(CN2CCN(S(=O)(=O)c3ccc(Cl)s3)CC2)cc1 | inactive |
| COC(=O)C1=NN(c2ccc(OC)cc2)C2C(=O)N(c3ccccc3OC)C(=O)C12 (stereo not given) | inactive |
| Cc1cc(C)c(C#N)c(SCc2ccc(F)cc2)n1 | inactive |
| CC(=O)N1CCN(Cc2nc(O)c3c(-c4ccccc4)csc3n2)CC1 | inactive |
| Nc1nc(Sc2ccc([N+](=O)[O-])c3nonc23)c2nc[nH]c2n1 | 22.4 µM (active) |
| COCC(C)OC(=O)c1c(N)n(CC(C)C)c2nc3ccccc3nc12 (stereo not given) | inactive |
| Clc1nc(N2CCOCC2)ncc1Br | inactive |
| CCc1ccccc1-n1c(N)c(C(=O)OC)c2nc3ccccc3nc21 | inactive |
| O=C(c1cccc(Cl)c1)N1CCC(N2CCC(C(=O)N3CCCC3)CC2)CC1 | 8.91 µM (active) |
| CC12CC3(C)CC(C)(C1)CC(C(=O)NCc1ccccn1)(C2)C3 | inactive |
| O=C(O)c1ccc(N2N=C(c3ccccc3)CC2c2ccccc2)cc1 (stereo not given) | inactive |
| C=CCNc1nnc(SC2CC(=O)N(c3ccc(OC)cc3)C2=O)s1 (stereo not given) | 39.8 µM (active) |
| COc1cccc(C=C(C(C)=O)C(=O)c2ccccc2)c1 | 31.6 µM (active) |
| Cc1cccc(C)c1OCC(O)CNC(C)c1ccccc1 (stereo not given) | inactive |
| CCNc1nc(-c2sc(NC(=O)C(C)(C)C)nc2C)c(-n2cc(-c3ccccc3)nn2)s1 | 15.8 µM (active) |
| Cn1nc(C(=O)Nc2ccc(Br)cc2)cc1C(=O)Nc1ccc(Br)cc1 | inactive |
| O=[N+]([O-])c1cccc(Nc2c3ccccc3nc3ccccc23)c1 | inactive |
| CCCOc1ccc(N2CC(C(=O)NCCc3ccc(OC)c(OC)c3)CC2=O)cc1 (stereo not given) | inactive |
| NC(=S)c1cc2cc(Cl)ccc2oc1=O | inactive |
| CCCCn1nc(NC(=O)COC)c2cc3cc(OC)ccc3nc21 | inactive |
| CCCc1nc2c3ccccc3ccn2c1Cc1ccccc1 | 22.4 µM (active) |
| O=C(O)CSCC(=O)NCc1c(Cl)cccc1Oc1ccccc1 | inactive |

| SMILES | Potency |
| --- | --- |
| S=C(Nc1ccc2nc(-c3ccccn3)c(-c3ccccn3)nc2c1)N1CCCCCC1 | inactive |
| O=C(c1ccc(F)cc1)C1CCN(C(=O)c2ccccc2F)CC1 | inactive |
| CC(=O)Oc1ccc2cc(-c3nc4ccccc4n3C)c(=O)oc2c1 | inactive |
| Cc1cccn2c(=O)c(C=C(C#N)C#N)c(N3CCN(c4ccccc4)CC3)nc12 | inactive |
| CCc1ccc(NC(=O)COc2ccc(/C=C(/C#N)c3nc4ccccc4[nH]3)cc2OC)cc1 | inactive |
| CCOC(=O)c1c(C)[nH]c2c1-c1ccccc1C(=O)C2=O | 2.82 µM (active) |
| CCn1c(O)c(N=NC(S)=NCC2CCCO2)c2ccccc21 (stereo not given) | 8.91 µM (active) |
| C/C(CCCO)=N/Nc1ccc([N+](=O)[O-])cc1[N+](=O)[O-] | inactive |
| CC(C)c1cc(N2CCOCC2)n2ncc(-c3ccccc3)c2n1 | inactive |
| CCCn1c(=N)c(C(=O)NCc2ccco2)cc2c(=O)n3cc(C)ccc3nc21 | inactive |
| C=CCC[C@H](Cc1ccc(F)cc1)C(=O)OC[C@@H](NC(=O)[C@@H](CC=C)CC(=O)N[C@@H](CO)Cc1ccccc1)C(C)(C)C | 39.8 µM (active) |
| O=C(Nc1cc(S(=O)(=O)N2CCCC2)ccc1Cl)c1ccncc1 | inactive |
| COC(=O)C1=NN(c2ccc(C)cc2)C2C(=O)N(c3ccccc3OC)C(=O)C12 (stereo not given) | inactive |
| CCOc1ccc(OCCOc2ccc(/C=C/C(=O)O)cc2OCC)cc1 | inactive |
| Cc1cnc(NC(=O)c2cc(-c3ccccc3)nn2-c2ccccc2)s1 | inactive |
| Cc1ccc(-c2ccc(/C=C3\SC(N4CCOCC4)=NC3=O)o2)cc1 | inactive |
| COc1ccccc1C(C[N+](=O)[O-])c1c(N)n(C)c(=O)n(C)c1=O (stereo not given) | 14.1 µM (active) |
| CCc1nccn1C(=O)c1cnn2c(C(F)F)cc(-c3ccc(C)cc3)nc12 | 31.6 µM (active) |
| CCn1c2ccccc2nc2cc3c(cc21)c(Cl)c(=O)c1ccccc13 | 7.94 µM (active) |
| CCCCC[C@@H](/C=C/C1C(=O)C=C[C@H]1C/C=C\CCCC(=O)OC)OC(C)=O (stereo not given in full) | 35.5 µM (active) |
| O=C(CC1N=C2c3ccccc3N=C(SCC(=O)Nc3cccc(C(F)(F)F)c3)N2C1=O)NCc1cccs1 (stereo not given) | 39.8 µM (active) |
| COCCN(CCOC)c1cc(C)c(C#N)c2nc3ccccc3n12 | inactive |
| COc1ccccc1-c1cc(C(F)(F)F)nc(S(=O)(=O)CCCC(=O)N2CCCCC2C)n1 (stereo not given) | 39.8 µM (active) |
| CC1(C)CC(=O)c2sc(NC(=O)CCS(=O)(=O)c3ccccc3)nc2C1 | 37.7 µM (active) |
| CN(Cc1ccc(Cl)cc1)C(=O)CCl | 35.5 µM (active) |

| SMILES | Potency |
| --- | --- |
| OC(CNCCC1C=Nc2ccccc21)Cn1c2ccc(Cl)cc2c2cc(Cl)ccc21 (stereo not given) | 35.5 µM (active) |
| Cc1ccc(-c2[nH]ncc2/C=N/n2c(COc3ccccc3)nc3ccccc3c2=O)cc1 | 39.8 µM (active) |
| CNC(=O)/C(C#N)=C/c1c(N2CCN(c3ccc(OC)cc3)CC2)nc2c(C)cccn2c1=O | inactive |
| c1ccc(CN2CCN(Cc3nnc(-c4ccccc4)o3)CC2)cc1 | inactive |
| COc1ccc(-c2cc(C(=O)Nc3cc(S(N)(=O)=O)ccc3C)c3ccccc3n2)cc1OC | inactive |
| COc1cc(OC)nc(-n2ncc(Br)c(Br)c2=O)n1 | 10.6 µM (active) |
| O=C(O)c1cccc(-n2cccc2/C=C2/NC(=O)N(c3ccc(Cl)cc3)C2=O)c1 | inactive |
| C/C(=N\Nc1ccc([N+](=O)[O-])cc1)c1cc2ccccc2o1 | inactive |
| FC(F)(F)c1cc(CCN2CCNC[C@@H]2CC2CCCCC2)cc(C(F)(F)F)c1 | 20 µM (active) |
| Cc1ccc(NC(=O)CSc2nc3ccccc3c(=O)n2CCCC(=O)NCCCN2CCOCC2)cc1 | inactive |
| O=C(Nc1ccc(S(=O)(=O)Nc2cnc3ccccc3n2)cc1)c1ccc([N+](=O)[O-])cc1Cl | inactive |
| CCC(C)n1c(=N)c(C(=O)NCc2ccccc2)cc2c(=O)n3cc(C)ccc3nc21 (stereo not given) | inactive |
| Cc1ccc2nc3c(cc2c1)c(NC(=O)C(C)(C)C)nn3CC(C)C | inactive |
| CCOCCCN=C(S)NCCNc1nc2ccc(C)cc2cc1C#N | inactive |
| COCCNC(=O)c1cc2nc3c(c(C(F)(F)F)n2n1)CCc1ccccc1-3 | inactive |
| COc1ccc(C(=O)c2sc(Nc3ccccc3)nc2C)cc1 | inactive |
| C=CCOC(=O)C(=O)/C=C/c1coc2ccccc2c1=O | inactive |
| COC(=O)c1ccc(NC(=O)CS(=O)(=O)c2ccccc2)cc1 | inactive |
| Cc1cc2c(C)cc(=O)oc2c2c1NCCC2 | inactive |
| Cc1cc(-c2nnc3n2N=C(c2ccccc2)CS3)[nH]n1 | inactive |
| COc1ccc(-c2nnc(-c3ccc(F)cc3)o2)cc1 | inactive |
| CCN(CC)c1ccc(N=Nc2nc[nH]n2)cc1 | 10 µM (active) |
| Cc1cccc(-n2cnc(C(=O)N3CCN(C)CC3)c2)n1 | inactive |
| COc1ccc(OC)c(C=Cc2ccc([N+](=O)[O-])cc2)c1 | inactive |
| S=C(NCc1ccccc1)N/N=C/c1cccs1 | inactive |
